According to PubChem BioAssay (EPA / NIEHS):
Activity calls are given as the source filed them. The calls were made as follows: active = hit-call score of the fitted dose curve at least 0.9, where 1 is the maximum; inactive = score below 0.9.

Experiments:
[1] = read-out: Urokinase-type plasminogen activator receptor (uPAR), PLAUR (gene 5329); assay: BSK_BE3C_uPAR: BioMAP Diversity Plus: BE3C Assay for Urokinase-type plasminogen activator receptor (uPAR) Biomarker Activity (AID 2283039); conditions: primary human bronchial epithelial cells; actives raise or lower the signal
In short: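 Steps: dose human primary bronchial epithelial cells, incubate 24 h, measure uPAR by ELISA, then fit gain- or loss-of-signal response bidirectionally relative to DMSO.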

[2] = read-out: Interleukin-6 (IL6), IL6 (gene 3569); assay: BSK_CASM3C_IL6: BioMAP Diversity Plus: CASM3C Assay for Interleukin-6 (IL6) Biomarker Activity for (AID 2283040); conditions: primary human coronary artery smooth muscle cells; actives raise or lower the signal
[3] = read-out: Tissue plasminogen activator (tPA), PLAT (gene 5327); assay: BSK_BE3C_tPA: BioMAP Diversity Plus: BE3C Assay for Tissue plasminogen activator (tPA) Biomarker Activity (AID 2283041); conditions: primary human bronchial epithelial cells; actives raise or lower the signal
In short: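 Gain- or loss-of-signal in tPA, measured by ELISA, derived by bidirectional fitting against DMSO. Cells: human primary bronchial epithelial; read at 24 h after chemical dosing.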

[4] = read-out: Interleukin-8 (IL8), CXCL8 (gene 3576); assay: BSK_CASM3C_IL8: BioMAP Diversity Plus: CASM3C Assay for Interleukin-8 (IL8) Biomarker Activity (AID 2283042); conditions: primary human coronary artery smooth muscle cells; actives raise or lower the signal;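 also: IL-8 protein level quantified by ELISA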
[5] = read-out: Human Leukocyte Antigen - DR isotype (HLADR), HLA-DRA (gene 3122); assay: BSK_CASM3C_HLADR: BioMAP Diversity Plus: CASM3C Assay for Human Leukocyte Antigen - DR isotype (HLADR) Biomarker Activity (AID 2283043); conditions: primary human coronary artery smooth muscle cells; actives raise or lower the signal;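 also: cell-surface HLA-DR protein level quantified by ELISA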
[6] = read-out: Macrophage colony-stimulating factor (MCSF), CSF1 (gene 1435); assay: BSK_CASM3C_MCSF: BioMAP Diversity Plus: CASM3C Assay for Macrophage colony-stimulating factor (MCSF) Biomarker Activity (AID 2283044); conditions: primary human coronary artery smooth muscle cells; actives raise or lower the signal;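 also: M-CSF protein amount quantified by ELISA after 24 h exposure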
[7] = read-out: Low-density lipoprotein receptor (LDLR), LDLR (gene 3949); assay: BSK_CASM3C_LDLR: BioMAP Diversity Plus: CASM3C Assay for Low-density lipoprotein receptor (LDLR) Biomarker Activity (AID 2283045); conditions: primary human coronary artery smooth muscle cells; actives raise or lower the signal;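 also: LDLR protein level on the cell surface quantified by ELISA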
[8] = read-out: Monocyte Chemoattractant Protein-1 (MCP1), CCL2 (gene 6347); assay: BSK_CASM3C_MCP1: BioMAP Diversity Plus: CASM3C Assay for Monocyte Chemoattractant Protein-1 (MCP1) Biomarker Activity (AID 2283046); conditions: primary human coronary artery smooth muscle cells; actives raise or lower the signal;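 also: MCP-1 level quantified by ELISA 24 h after dosing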
[9] = BSK_CASM3C_Proliferation: Cell Proliferation Assessment in the BioMAP Diversity Plus: CASM3C Assay (AID 2283047); conditions: primary human coronary artery smooth muscle cells;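 also: sulforhodamine B total protein stain as relative cell number at 560 nm; sub-confluent cells exposed 48 h before staining; fitted both ways against DMSO so gain or loss of cell number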
[10] = read-out: Monokine induced gamma interferon (MIG), CXCL9 (gene 4283); assay: BSK_CASM3C_MIG: BioMAP Diversity Plus: CASM3C Assay for Monokine induced gamma interferon (MIG) Biomarker Activity (AID 2283048); conditions: primary human coronary artery smooth muscle cells; actives raise or lower the signal;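 also: MIG protein level measured by ELISA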

Measured: AC50

CCC(=O)C(CC(C)N(C)C)(c1ccccc1)c1ccccc1 (stereo not drawn)
inactive: all assays above

ClCC(Cl)CCl
inactive: all assays above

COP(=S)(OC)Oc1ccc(Sc2ccc(OP(=S)(OC)OC)cc2)cc1
active: [3] 10 µM
inactive: all other assays above

NC(=S)Nc1ccccc1
inactive: all assays above

O=C(Nc1ccc2[nH]ccc2c1)c1cc2cc(F)ccc2n1Cc1cccc(F)c1
active: [1] 6.74 µM | [2] 33.5 µM | [3] 5.75 µM | [4] 23.6 µM | [5] 17.8 µM | [6] 33.7 µM | [7] 14.6 µM | [8] 31.6 µM | [9] 21.1 µM | [10] 31.2 µM

C[C@]12CCC(=O)C[C@@H]1CC[C@@H]1[C@@H]2CC[C@]2(C)[C@@H](O)CC[C@@H]12
inactive: all assays above

Cc1ccccc1N
inactive: all assays above

CCCCCCCCC(=O)NCc1ccc(O)c(OC)c1
active: [5] 32.3 µM | [9] 20 µM
inactive: all other assays above

CC(=O)[O][Hg][c]1ccccc1
active: [1] 1.8 µM | [2] 3.56 µM | [3] 0.537 µM | [4] 3.6 µM | [5] 0.58 µM | [6] 0.816 µM | [7] 0.148 µM | [8] 0.394 µM | [9] 0.148 µM | [10] 2.05 µM

C(=NC1CCCCC1)=NC1CCCCC1
inactive: [3] | [4]
active: [1] 20 µM | [2] 36.8 µM | [5] 20 µM | [6] 26.1 µM | [7] 34.5 µM | [8] 32.8 µM | [10] 33.5 µM

CCN1CCC2(CC1)COc1cc3c(cc12)N(C(=O)c1ccc(-c2ccc(-c4nnc(C)o4)cc2C)cc1)CC3
active: [1] 18.7 µM | [2] 31.7 µM | [3] 18.7 µM | [4] 27.9 µM | [5] 15.3 µM | [6] 27.4 µM | [7] 34.2 µM | [8] 28.5 µM | [9] 18.7 µM | [10] 36 µM

CN(C)N=O
inactive: all assays above

CCOC(=O)/C=C(C)/C=C/C[C@@H](C)CCCC(C)C
active: [1] 20 µM | [2] 30.7 µM | [3] 9.78 µM | [5] 18.5 µM | [6] 26.6 µM | [7] 27.2 µM | [8] 31.9 µM | [9] 29 µM | [10] 30 µM
inactive: [4]

BrCCBr
active: [9] 0.197 µM
inactive: all other assays above

CC(C)(c1ccccc1)c1ccc(O)c(C(C)(C)c2ccccc2)c1
active: [1] 29.3 µM | [2] 26.4 µM | [3] 14.7 µM | [4] 28.5 µM | [5] 25.8 µM | [6] 25.3 µM | [7] 28.2 µM | [9] 7.92 µM | [10] 29.4 µM

COP(=S)(OC)Oc1cc(Cl)c(Cl)cc1Cl
active: [5] 20 µM | [6] 3.97 µM | [9] 29.3 µM
inactive: all other assays above

CCOP(=S)(OCC)SCSP(=S)(OCC)OCC
inactive: all assays above
